A number with no mark means an inactive call. For part of these data: Entries with a potency or affinity are not part of this list. Calls of active or inactive are those of the source. Unless noted, the rule behind the calls is not given here.

The nature of assay [1]: antimalarial activity against Dd2 strain (AID 2302;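 active = growth inhibition above 50% at the single 2 µM test dose, taken to imply half-maximal potency below 2 µM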;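 note: 0% = DMSO untreated growth and 100% = chloroquine plus artemisinin killed control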). The following applies: P. falciparum Dd2 in RBCs, LDH growth readout, 72 h; at 2 µM; active compounds read high.
Assay [2] in a line: HepG2 cytotoxicity, primary screen, cytotoxicity control for P. falciparum antimalarial project, cell-based, ATP luminescence (AID 2303;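 active = inhibition above 50%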;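 note: 0% = DMSO wells and 100% = digitonin-killed cells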). The note with it: HepG2 viability, 24-48 h, at 10 µM, active compounds read high.
The target in assay [3] is L-lactate dehydrogenase (Plasmodium falciparum (isolate CDC / Honduras)) (UniProt Q27743). The assay is described as follows: PfLDH activity inhibition – cell lysate, 3D7 strain, counter-screen for P. falciparum growth inhibition project (AID 2304).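 Note: 0% = vehicle and 100% = reference inhibitor.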 The following applies: P. falciparum 3D7 crude extract, LDH APAD/NBT absorbance; at 2 µM; active compounds read high. (In general: A counterscreen serves to expose hits that act by an unwanted route or on another target.)

Assay [4] is described as follows: inhibition of 3D7 malaria parasite growth – strain 3D7 (AID 2306).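 Note: 0% = DMSO wells and 100% = chloroquine plus artemisinin control wells.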 The note with it: P. falciparum 3D7 erythrocytic growth, LDH absorbance, 72 h; at 2 µM; active compounds read high.
The target of assay [5] is Calcium-dependent protein kinase 1 (Plasmodium falciparum (isolate 3D7)) (UniProt P62344). The assay is described as follows: PfCDPK1 kinase inhibitors, biochemical, TCAMS library (AID 1159585; cut-off not given, nearly all actives have IC50 up to about 0.98 µM;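 note: inhibitors leave more ATP so luminescence rises with inhibition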). The note with it: recombinant PfCDPK1, Kinase-Glo ATP depletion luminescence. (Kinase-Glo reads ATP consumption through a luciferase reaction.)
For assay [6], the target named is Plasmodium falciparum protein kinase 6 (PK6, PF3D7_1337100) (UniProt Q8IDW1). Description: PfPK6 kinase inhibitors, biochemical, TCAMS library (AID 1159586). The following applies: recombinant PfPK6, Kinase-Glo ATP depletion luminescence.
The target in assay [7] is Protein kinase 7 (PK7), Plasmodium falciparum 3D7 (PF3D7_0213400) (UniProt Q7YTF7). Description: inhibition of Plasmodium PK7 catalytic activity – biochemical, TCAMS antimalarial set, Kinase-Glo luminescence (AID 1159587). The following applies: recombinant PfPK7, Kinase-Glo ATP depletion luminescence.
Assay [8] concerns the target Calcium-dependent protein kinase 4 (Plasmodium falciparum (isolate 3D7)) (UniProt Q8IBS5). Description: PfCDPK4 kinase inhibitors, biochemical, TCAMS library (AID 1159588; cut-off not given, nearly all actives have IC50 up to about 0.91 µM). The note with it: recombinant PfCDPK4, Kinase-Glo ATP depletion luminescence.

Protein kinase 7 (PK7), Plasmodium falciparum 3D7 (PF3D7_0213400), sequence (Q7YTF7 1-343): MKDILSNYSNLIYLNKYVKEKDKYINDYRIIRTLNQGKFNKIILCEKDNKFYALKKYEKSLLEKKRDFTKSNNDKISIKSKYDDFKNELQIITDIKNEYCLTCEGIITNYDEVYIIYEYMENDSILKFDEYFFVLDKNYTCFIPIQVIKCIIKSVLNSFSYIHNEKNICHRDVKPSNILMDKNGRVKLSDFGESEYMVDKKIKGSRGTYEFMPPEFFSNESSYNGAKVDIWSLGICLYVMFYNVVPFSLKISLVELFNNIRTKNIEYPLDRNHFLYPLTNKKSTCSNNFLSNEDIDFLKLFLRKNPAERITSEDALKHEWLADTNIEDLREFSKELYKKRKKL
Calcium-dependent protein kinase 4 (Plasmodium falciparum (isolate 3D7)), sequence (Q8IBS5 whole entry, looked up): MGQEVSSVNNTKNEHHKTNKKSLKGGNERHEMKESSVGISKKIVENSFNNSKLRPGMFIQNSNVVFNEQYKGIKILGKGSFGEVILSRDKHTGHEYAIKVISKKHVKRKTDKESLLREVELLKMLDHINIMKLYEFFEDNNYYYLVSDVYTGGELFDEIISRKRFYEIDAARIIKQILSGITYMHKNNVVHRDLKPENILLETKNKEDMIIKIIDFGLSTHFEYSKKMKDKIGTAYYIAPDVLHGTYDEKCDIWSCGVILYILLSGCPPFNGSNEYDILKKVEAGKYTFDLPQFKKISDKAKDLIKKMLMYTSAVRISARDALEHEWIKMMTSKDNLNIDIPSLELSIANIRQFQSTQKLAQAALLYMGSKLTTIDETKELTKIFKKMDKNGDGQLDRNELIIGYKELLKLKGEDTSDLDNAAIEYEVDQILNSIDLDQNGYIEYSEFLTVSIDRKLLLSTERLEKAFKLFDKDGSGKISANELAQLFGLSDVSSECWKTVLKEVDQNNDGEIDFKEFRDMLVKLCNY
L-lactate dehydrogenase (Plasmodium falciparum (isolate CDC / Honduras)), sequence (Q27743 whole entry, looked up): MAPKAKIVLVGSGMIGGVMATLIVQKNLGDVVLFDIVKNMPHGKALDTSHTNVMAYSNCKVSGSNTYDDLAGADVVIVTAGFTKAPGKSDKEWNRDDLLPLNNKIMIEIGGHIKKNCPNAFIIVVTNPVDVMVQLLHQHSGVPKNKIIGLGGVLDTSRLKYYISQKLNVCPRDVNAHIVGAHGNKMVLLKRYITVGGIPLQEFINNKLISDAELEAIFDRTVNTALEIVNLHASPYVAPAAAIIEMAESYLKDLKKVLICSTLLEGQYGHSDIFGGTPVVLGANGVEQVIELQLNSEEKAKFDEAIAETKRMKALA
Calcium-dependent protein kinase 1 (Plasmodium falciparum (isolate 3D7)), sequence (P62344 whole entry, looked up): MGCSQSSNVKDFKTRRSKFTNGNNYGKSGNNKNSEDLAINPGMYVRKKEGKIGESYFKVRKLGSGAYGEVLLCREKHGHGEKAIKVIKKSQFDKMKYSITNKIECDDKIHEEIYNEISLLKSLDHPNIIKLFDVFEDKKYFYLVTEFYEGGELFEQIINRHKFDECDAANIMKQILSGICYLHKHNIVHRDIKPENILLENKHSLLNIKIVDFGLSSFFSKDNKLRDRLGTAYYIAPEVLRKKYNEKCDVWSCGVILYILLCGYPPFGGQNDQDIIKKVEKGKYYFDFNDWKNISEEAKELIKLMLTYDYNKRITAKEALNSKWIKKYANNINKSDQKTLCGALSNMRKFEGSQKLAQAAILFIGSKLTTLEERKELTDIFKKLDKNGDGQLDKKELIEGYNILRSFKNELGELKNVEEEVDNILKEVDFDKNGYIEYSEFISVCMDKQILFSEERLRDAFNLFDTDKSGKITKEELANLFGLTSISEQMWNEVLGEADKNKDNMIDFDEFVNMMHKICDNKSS
Plasmodium falciparum protein kinase 6 (PK6, PF3D7_1337100), sequence (Q8IDW1 1-305): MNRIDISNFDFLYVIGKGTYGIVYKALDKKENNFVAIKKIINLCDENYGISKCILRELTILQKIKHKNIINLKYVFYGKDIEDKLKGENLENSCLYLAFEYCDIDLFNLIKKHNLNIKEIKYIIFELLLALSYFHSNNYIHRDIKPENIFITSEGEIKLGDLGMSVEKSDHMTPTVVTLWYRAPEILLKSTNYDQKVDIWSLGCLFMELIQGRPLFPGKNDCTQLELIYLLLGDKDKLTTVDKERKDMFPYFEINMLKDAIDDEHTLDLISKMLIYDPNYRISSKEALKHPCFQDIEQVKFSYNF

Broadly, the inhibition is the relative decrease from the control value, in per cent. For `COc1ccc(Nc2nccc(N3CCC(NS(=O)(=O)c4ccc(NC(C)=O)cc4)C3)n2)cc1` (stereo not drawn), the growth inhibition in assay [1] was 16%; in assay [4], 100% (active). Moreover, the inhibition is 3% in assay [2] and -2% in assay [3]. Moreover, the outcome in assay [5], in assay [6], in assay [7] and in assay [8] was inactive.
For the compound `c1cc(CNCC2CCN(CC3CCCCC3)CC2)cc(-n2ccnc2)c1`, the growth inhibition is 99% (active) in assay [1] and 102% (active) in assay [4]. The inhibition in assay [2] is 18%; in assay [3], -1%. Further, the result in assay [5], in assay [6], in assay [7] and in assay [8] was inactive.
On to `CSc1nc2nc(C)c(Cc3cccc(F)c3)c(C)n2n1`, for which the growth inhibition in assay [1] was 45%; in assay [4] it was 87% (active). The figures for the inhibition in assay [2] and in assay [3] were 3% and 0%, respectively. In addition, the outcome in assay [5], in assay [6], in assay [7] and in assay [8] was inactive.
Turning to `Cn1cnc2c(SCc3ccc(OCc4ccccc4)cc3)ncnc21`, the growth inhibition in assay [1] is 87% (active); in assay [4], 95% (active). In addition, the inhibition in assay [2] was 1%; in assay [3] it was -6%. Also, the outcome in assay [5], in assay [6], in assay [7] and in assay [8] was inactive.
On to `Cc1cccc2[nH]c(-c3cccc(-c4cccc(NC(=O)NCc5cccc(F)c5)c4)c3)nc12`, for which the results for the growth inhibition in assay [1] and in assay [4] were 32% and 98% (active), respectively. For the same compound, the figures for the inhibition in assay [2] and in assay [3] were 11% and -2%, respectively. Besides, the result in assay [5], in assay [6], in assay [7] and in assay [8] was inactive.
For `CC(C)N1CCN(C(CN2CCN(CCCOc3cccc(F)c3)CC2)c2ccc(F)cc2)CC1` (stereo not drawn), the growth inhibition in assay [1] is 38%; in assay [4], 92% (active). For the same compound, the inhibition is 38% in assay [2] and 0% in assay [3]. Besides, the result in assay [5], in assay [6], in assay [7] and in assay [8] was inactive.
Consider `CC(C)(C)CC(C)(C)c1ccc(O)c(CNC2CCCCC2)c1`, for which the growth inhibition was 99% (active) in assay [1] and 98% (active) in assay [4]. The figures for the inhibition in assay [2] and in assay [3] were 92% (active) and 4%, respectively. For the same compound, the result in assay [5], in assay [6], in assay [7] and in assay [8] was inactive.
`O=C(Nc1cccc(CCNCc2ccccc2)c1)Nc1cccc2ccccc12`: the growth inhibition in assay [1] is 8%; in assay [4], 102% (active). In addition, the inhibition in assay [2] was 13%; in assay [3], 1%. In addition, the outcome in assay [5], in assay [6], in assay [7] and in assay [8] was inactive.
For the compound `CCNc1cc(C(=O)N[C@@H](Cc2ccccc2)[C@H](O)CNC(C)CC(C)C)c(F)c(N2CCCCS2(=O)=O)c1` (stereo partly drawn), the growth inhibition in assay [1] was 66% (active); in assay [4], 95% (active). The inhibition in assay [2] was 6%; in assay [3] it was 4%. The result in assay [5], in assay [6], in assay [7] and in assay [8] was inactive.
Take `CC(=O)Nc1nc(C(=O)Nc2cccc(-c3ccc(-c4nc5c(C)cccc5[nH]4)s3)c2)cs1`: the growth inhibition in assay [1] is 67% (active); in assay [4], 101% (active). Moreover, the inhibition in assay [2] was 14%; in assay [3], -2%. For the same compound, the result in assay [5], in assay [6], in assay [7] and in assay [8] was inactive.
Regarding `O=C(Nc1ccc(-c2csc(-c3nc4ccccc4[nH]3)c2)cc1)Nc1ccc(Cl)c(Cl)c1`, the values for the growth inhibition in assay [1] and in assay [4] were 18% and 93% (active), respectively. For the same compound, the inhibition in assay [2] is 75% (active); in assay [3], -6%. The result in assay [5], in assay [6], in assay [7] and in assay [8] was inactive.
As for `Cc1cc(N2CCCCC2)nc2ccc(NC(=O)c3cccc([N+](=O)[O-])c3)cc12`, the growth inhibition was 99% (active) in assay [1] and 95% (active) in assay [4]. The inhibition was 9% in assay [2] and 2% in assay [3]. In addition, the outcome in assay [5], in assay [6], in assay [7] and in assay [8] was inactive.
Turning to `CC1(C)CCCN(c2ncc(-c3cccc(CNCc4ccccc4O)c3)cn2)C1`, the results for the growth inhibition in assay [1] and in assay [4] were 82% (active) and 96% (active), respectively. In addition, the inhibition in assay [2] was 35%; in assay [3], -4%. In addition, the outcome in assay [5], in assay [6], in assay [7] and in assay [8] was inactive.
On to `NC1CCN(c2cnn(Cc3cccc(NC(=O)Nc4ccc(-c5ccccc5)cc4)c3)c(=O)c2Cl)CC1`, for which the growth inhibition in assay [1] is 11%; in assay [4], 89% (active). Further, the values for the inhibition in assay [2] and in assay [3] were 5% and -3%, respectively. Besides, the outcome in assay [5], in assay [6], in assay [7] and in assay [8] was inactive.
As to `O=C(/C=C/c1ccc(Cl)c(Cl)c1)NCCCCCN1CCC(NC(=O)Nc2cccc(Cl)c2F)CC1`, the growth inhibition was 30% in assay [1] and 101% (active) in assay [4]. In addition, the inhibition in assay [2] is 75% (active); in assay [3], 4%. The outcome in assay [5], in assay [6], in assay [7] and in assay [8] was inactive.
As for `CCOC(=O)c1cnc2c(OC)cc(OC)c(Cl)c2c1Nc1cccc(C)c1`, the results for the growth inhibition in assay [1] and in assay [4] were 20% and 95% (active), respectively. The inhibition was 0% in assay [2] and -2% in assay [3]. Besides, the outcome in assay [5], in assay [6], in assay [7] and in assay [8] was inactive.
As for `COc1cccc(C(C)(C)NC[C@@H](O)[C@H](Cc2ccccc2)NC(=O)c2cc(C3CCCC3)cc(N3CCCCS3(=O)=O)c2F)c1`, the growth inhibition in assay [1] and in assay [4] was 99% (active) throughout. For the same compound, the inhibition is 16% in assay [2] and 7% in assay [3]. Moreover, the result in assay [5], in assay [6], in assay [7] and in assay [8] was inactive.
With `COc1ccc(-c2ccc(NC(=O)c3ccc(C#N)cc3)cc2)cc1CN1CCC(O)CC1`, the growth inhibition was 28% in assay [1] and 94% (active) in assay [4]. Besides, the inhibition in assay [2] is 24%; in assay [3], 7%. For the same compound, the outcome in assay [5], in assay [6], in assay [7] and in assay [8] was inactive.
`COC1(C)Oc2ccc3cccc([N+](=O)[O-])c3c2C1=O` (stereo not drawn): the growth inhibition in assay [1] is -4%; in assay [4] it was 98% (active). The values for the inhibition in assay [2] and in assay [3] were 3% and -2%, respectively. Further, the result in assay [5], in assay [6], in assay [7] and in assay [8] was inactive.
As for `CCN(CC)CCOC(=O)c1ccc(NC(=O)c2cn(-c3ccccc3)nc2-c2cccs2)cc1`, the figures for the growth inhibition in assay [1] and in assay [4] were 59% (active) and 100% (active), respectively. Further, the figures for the inhibition in assay [2] and in assay [3] were 25% and 3%, respectively. In addition, the result in assay [5], in assay [6], in assay [7] and in assay [8] was inactive.
For `COc1cccc(-c2nn(C)c3sc(C(=O)NCCN(C)Cc4ccccc4)cc23)c1`, the growth inhibition in assay [1] is 26%; in assay [4] it was 92% (active). In addition, the inhibition in assay [2] was 21%; in assay [3] it was -3%. The outcome in assay [5], in assay [6], in assay [7] and in assay [8] was inactive.

For the origin of these results see PubChem BioAssay.
